The values that follow come from PubChem BioAssay (NCATS).

Results filed as inconclusive are left out. Calls of active or inactive are those of the source. Unless noted, calls come from the whole dose curve; as a rule, active = well fitted curve in the direction sought with a large enough effect; inconclusive = small, poorly fitted or top-dose-only effect, or another doubt; inactive = no such curve, though single readings can be large; an effect the other way counts as inactive or inconclusive.

A short description of test [1]: qHTS for Inhibitors of the Functional Ribonucleoprotein Complex (vRNP) of Lassa (LASV) Arenavirus: LASV Primary Screen - GLuc reporter signal (AID 1347082; calls by dose curve; tested in HEK293 reporter line; note: nearly all actives have a fitted effect of over 60% in size; note: potency is the fitted concentration of half-maximal effect).
Test [2] can be described thus: qHTS for Inhibitors of the Functional Ribonucleoprotein Complex (vRNP) of Lymphocytic Choriomeningitis Arenaviruses (LCMV): Viability assay - alamar blue signal for LCMV Primary Screen (AID 1347085; calls by dose curve; tested in HEK293 reporter line; note: nearly all actives have a fitted effect of over 80% in size; note: potency is the fitted concentration of half-maximal effect).
In test [3] the target is Nucleoprotein (Lymphocytic choriomeningitis virus (strain Armstrong)) (UniProt P09992). Put plainly: qHTS for Inhibitors of the Functional Ribonucleoprotein Complex (vRNP) of Lymphocytic Choriomeningitis Arenaviruses (LCMV): LCMV Primary Screen - GLuc reporter signal (AID 1347086; calls by dose curve; note: series mostly up to about 57 µM; nearly all actives have a fitted effect of over 70% in size).
Test [4] is described as follows: qHTS of pediatric cancer cell lines to identify multiple opportunities for drug repurposing: Primary screen for TC32 cells (AID 1347089). Note: nearly all actives have a fitted effect of over 60% in size. Note: potency is the fitted concentration of half-maximal effect. The method in brief:
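TC32 cells, 500-1,000/well in growth medium, compound-treated 48 h at 37 °C; viability from CellTiter-Glo luminescence. Primary screen: MIPE 11-point (0.78 nM–46 µM final), NPC 8-point (0.59 nM–46 µM final); confirmatory at 11-point dilutions.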

Test [5] is described as follows: qHTS of pediatric cancer cell lines to identify multiple opportunities for drug repurposing: Primary screen for DAOY cells (AID 1347090). Note: nearly all actives have a fitted effect of over 55% in size. Note: potency is the fitted concentration of half-maximal effect. The method in brief: (§1)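 Cell viability, CellTiter-Glo luminescence; 500-1,000 cells/well, 8- or 11-point titration, 48 h compound exposure at 37 degrees C, 5% CO2. Controls: DMSO neutral, bortezomib 2.3 µM final as positive.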
Test [6] can be described thus: qHTS of pediatric cancer cell lines to identify multiple opportunities for drug repurposing: Primary screen for SJ-GBM2 cells (AID 1347091). Note: potency is the fitted concentration of half-maximal effect. The method in brief:
as §1

Test [7] can be described thus: qHTS of pediatric cancer cell lines to identify multiple opportunities for drug repurposing: Primary screen for A673 cells (AID 1347092). Note: nearly all actives have a fitted effect of over 45% in size. Note: potency is the fitted concentration of half-maximal effect. The method in brief:
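A673 cells (500-1,000 cells/well) were treated 48 hours at 37 degrees C with compounds at 11-point (0.78 nM to 46 µM) or 8-point (0.59 nM to 46 µM) dilutions. Viability read by CellTiter-Glo luminescence; concentration-response curves fitted.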

Test [8] can be described thus: qHTS of pediatric cancer cell lines to identify multiple opportunities for drug repurposing: Primary screen for SK-N-MC cells (AID 1347093). Note: potency is the fitted concentration of half-maximal effect. Summed up:
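Metabolically active cells were quantified by ATP-dependent luminescence (CellTiter-Glo, 15 min at room temperature) following 48 h treatment. Cells had been plated at 500-1,000 per well and settled for 5 h beforehand.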

Test [9] is described as follows: qHTS of pediatric cancer cell lines to identify multiple opportunities for drug repurposing: Primary screen for BT-37 cells (AID 1347094). Note: potency is the fitted concentration of half-maximal effect. Summed up:
(§2)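 Plated cells (500-1,000 per well, growth media) were allowed to settle for 5 hours, treated with compound dilutions for 48 hours, then lysed with CellTiter-Glo for 15 min at room temperature before luminescence reading.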

A short description of test [10]: qHTS of pediatric cancer cell lines to identify multiple opportunities for drug repurposing: Primary screen for NB-EBc1 cells (AID 1347095). Note: potency is the fitted concentration of half-maximal effect. Summed up: as §2
A short description of test [11]: qHTS of pediatric cancer cell lines to identify multiple opportunities for drug repurposing: Primary screen for U-2 OS cells (AID 1347096). Note: nearly all actives have a fitted effect of over 50% in size. The method in brief:
(§3)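 Cells (500-1,000/well) rested 5 h, then received compounds for 48 h; metabolically active cells were measured by CellTiter-Glo luminescence. Final concentrations spanned up to 46 µM (MIPE, 11-point) or 0.59 nM-46 µM (NPC, 8-point) in primary screens, 11-point in follow-ups.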

A short description of test [12]: qHTS of pediatric cancer cell lines to identify multiple opportunities for drug repurposing: Primary screen for Saos-2 cells (AID 1347097). Note: nearly all actives have a fitted effect of over 40% in size. Note: potency is the fitted concentration of half-maximal effect. The method in brief: as §2
The nature of test [13]: qHTS of pediatric cancer cell lines to identify multiple opportunities for drug repurposing: Primary screen for NB1643 cells (AID 1347099). Note: nearly all actives have a fitted effect of over 50% in size. Note: potency is the fitted concentration of half-maximal effect. Summed up:
as §2

Test [14] can be described thus: qHTS of pediatric cancer cell lines to identify multiple opportunities for drug repurposing: Primary screen for LAN-5 cells (AID 1347100). Note: potency is the fitted concentration of half-maximal effect. The method in brief: as §3
The nature of test [15]: qHTS of pediatric cancer cell lines to identify multiple opportunities for drug repurposing: Primary screen for BT-12 cells (AID 1347101). Note: nearly all actives have a fitted effect of over 25% in size. Note: potency is the fitted concentration of half-maximal effect. The method in brief:
as §3

A short description of test [16]: qHTS of pediatric cancer cell lines to identify multiple opportunities for drug repurposing: Primary screen for Rh18 cells (AID 1347102). Note: nearly all actives have a fitted effect of over 65% in size. Note: potency is the fitted concentration of half-maximal effect. The method in brief: as §3
Test [17] is described as follows: qHTS of pediatric cancer cell lines to identify multiple opportunities for drug repurposing: Primary screen for OHS-50 cells (AID 1347103). Note: nearly all actives have a fitted effect of over 40% in size. Note: potency is the fitted concentration of half-maximal effect. Summed up: as §3
Test [18] is described as follows: qHTS of pediatric cancer cell lines to identify multiple opportunities for drug repurposing: Primary screen for SK-N-SH cells (AID 1347098). Note: nearly all actives have a fitted effect of over 65% in size. Note: potency is the fitted concentration of half-maximal effect. The method in brief:
as §3

Test [19] can be described thus: qHTS for Inhibitors of the Functional Ribonucleoprotein Complex (vRNP) of Lassa (LASV) Arenavirus: Viability assay - alamar blue signal for LASV Primary Screen (AID 1347083; calls by dose curve; tested in HEK293 reporter line; note: nearly all actives have a fitted effect of over 80% in size; note: potency is the fitted concentration of half-maximal effect).

Chain of Nucleoprotein (Lymphocytic choriomeningitis virus (strain Armstrong)) (P09992 whole entry, looked up): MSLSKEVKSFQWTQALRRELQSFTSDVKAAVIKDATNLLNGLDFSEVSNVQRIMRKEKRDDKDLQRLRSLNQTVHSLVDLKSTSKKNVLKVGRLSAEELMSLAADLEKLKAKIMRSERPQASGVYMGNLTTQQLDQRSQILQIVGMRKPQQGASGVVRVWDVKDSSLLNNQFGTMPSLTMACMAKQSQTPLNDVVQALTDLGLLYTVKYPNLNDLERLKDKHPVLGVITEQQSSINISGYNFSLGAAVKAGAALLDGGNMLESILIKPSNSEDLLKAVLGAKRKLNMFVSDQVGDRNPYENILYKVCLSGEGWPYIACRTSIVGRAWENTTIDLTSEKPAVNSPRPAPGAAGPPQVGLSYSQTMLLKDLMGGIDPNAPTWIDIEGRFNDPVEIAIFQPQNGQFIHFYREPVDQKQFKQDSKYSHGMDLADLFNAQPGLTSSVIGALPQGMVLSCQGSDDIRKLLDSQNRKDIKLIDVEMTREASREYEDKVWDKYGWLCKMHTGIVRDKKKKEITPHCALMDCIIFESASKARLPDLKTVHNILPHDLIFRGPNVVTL

`O=C(Nc1ccc(F)c(C(F)(F)F)c1)Nc1nnc(-c2ccncc2)s1`: the Potency entry in test [1] was “inactive”. Further, the Potency in [2] was 13700 nM (active).

Take `CC(N[C@H]1C[C@H]1c1ccccc1)c1ccc2c(c1)OCCO2` (stereo partly drawn): the Potency entry in [1], in [2], in [3], in test [4], in test [5] and in test [6] was “inactive” in each case. Also, the Potency result in test [7], in test [8], in [9], in [10], in [11] and in [12] was “inactive” throughout. The Potency result in test [13], in test [14], in test [15], in [16] and in test [17] was “inactive” throughout.

On to `O=c1cc(N2CCOCC2)oc2c(-c3cccc4c3sc3ccccc34)cccc12`, for which the Potency result in test [1], in test [2] and in test [3] was “inactive” each time.

Regarding `O=C(c1cc(Cc2n[nH]c(=O)c3ccccc23)ccc1F)N1CCN(C(=O)C2CC2)CC1`, the Potency result in test [1], in test [2] and in [3] was “inactive” each time.

As for `COCCNCCCn1c(C(=O)CF)c(-c2ccc(C)cc2)c2c(N)ncnc21`, the Potency entry in [1], in [2] and in [3] was “inactive” throughout.

Consider `CC(C)[C@H]1C(=O)N[C@H](CO)Cc2c[nH]c3cccc(c23)N1C`, for which the Potency entry in test [1], in [3], in test [4], in test [6], in [9] and in test [10] was “inactive” throughout. For the same molecule, the Potency result in test [11], in test [18], in test [13], in [15] and in [16] was “inactive” each time. For the same molecule, the Potency in [2] was 10900 nM (active).

With `C[C@]12CC[C@H]3[C@@H](CCC4=CC(=O)CC[C@@]43C)[C@H]1CC[C@H]2OC(=O)CCC1CCCC1`, the Potency entry in [1], in test [4], in [5], in test [6], in test [9] and in test [10] was “inactive” throughout. Also, the Potency entry in [11], in test [13], in [14], in [15], in test [16] and in [17] was “inactive” each time. Further, the Potency in test [2] is 6110 nM (active); in test [8], 11800 nM (active).

Take `CNCc1ccc(-c2[nH]c3cc(F)cc4c3c2CCNC4=O)cc1`: the Potency entry in test [1], in test [2] and in test [3] was “inactive” each time.

Take `CC1(C)CC/C(=C/c2ccc(Cl)cc2)C1(O)Cn1cncn1` (stereo not drawn): the Potency entry in test [1], in [19], in [4], in test [5], in test [7] and in test [8] was “inactive” each time. The Potency result in test [9], in test [10], in test [11], in test [13], in [15] and in [16] was “inactive” in each case.

Consider `N#Cc1ccc(NC(=O)Nc2ccccc2Br)c2n[nH]nc12`, for which the Potency entry in [1], in [2] and in [3] was “inactive” each time.

For `C[C@@]12OC(=O)[C@]1([C@@H](O)[C@@H]1C=CCCC1)NC(=O)[C@H]2CCCl`, the Potency in [1] was 34300 nM (active); in test [2], 24300 nM (active); in [4], 7390 nM (active); in test [5], 118 nM (active); in test [6] it was 10.5 nM (active); in test [7], 46.9 nM (active). Besides, the Potency in test [8] is 8.3 nM (active); in test [9] it was 96.8 nM (active); in test [10], 10.5 nM (active); in test [12], 37.2 nM (active); in [18], 171 nM (active); in test [13], 74.3 nM (active). The Potency in test [14] is 52.6 nM (active); in test [15], 137 nM (active); in test [16], 52.6 nM (active); in test [17], 68.5 nM (active).

As for `CC=C(C)C(=O)N[C@@H](c1ccccc1)[C@@H](O)C(=O)O[C@H]1C[C@@]2(O)[C@@H](OC(=O)c3ccccc3)[C@@H]3[C@]4(OC(C)=O)CO[C@@H]4C[C@H](O)[C@@]3(C)C(=O)[C@H](OC(C)=O)C(=C1C)C2(C)C`, the Potency result in test [1] and in [16] was “inactive” each time. Besides, the Potency is 3.4 nM (active) in [19]; 1.3 nM (active) in test [4]; 3.7 nM (active) in [5]; 1 nM (active) in test [8]; 1 nM (active) in test [14]; 1 nM (active) in [17].

Turning to `CC(C)(C)c1cc(NC(=O)Nc2ccc(-c3cn4c(n3)sc3cc(OCCN5CCOCC5)ccc34)cc2)no1`, the Potency result in test [1], in [2] and in test [3] was “inactive” throughout.

Turning to `CCOc1ccn(-c2ccc(F)cc2)c(=O)c1C(=O)Nc1ccc(Oc2ccnc(N)c2Cl)c(F)c1`, the Potency result in test [1], in test [2] and in [3] was “inactive” throughout.

As to `Cc1ccnc(NS(=O)(=O)c2ccc(NC(=O)Nc3ccc(S(=O)(=O)Nc4nccc(C)n4)cc3)cc2)n1`, in test [1], the Potency entry was “inactive”. Further, the Potency in [2] is 685 nM (active).

Regarding `COC[C@H]1OC(=O)c2coc3c2[C@@]1(C)C1=C(C3=O)[C@@H]2CC[C@H](O)[C@@]2(C)C[C@@H]1OC(C)=O`, the Potency result in test [4] was “inactive”. Also, the Potency in test [5] was 14800 nM (active); in test [6], 469 nM (active); in test [7], 9350 nM (active); in test [8] it was 296 nM (active); in [9] it was 6850 nM (active); in [10], 526 nM (active). Moreover, the Potency in test [12] was 2090 nM (active); in test [18], 27100 nM (active); in test [14], 2640 nM (active); in test [16], 4690 nM (active); in test [17] it was 306 nM (active).

Take `COc1ccc(N(C(=O)Oc2c(C)cccc2C)c2ccnc(Nc3ccc(N4CCN(C)CC4)cc3)n2)c(OC)c1`: the Potency result in [4] and in test [16] was “inactive” throughout. The Potency in test [6] is 8330 nM (active); in test [7], 935 nM (active); in test [8], 1320 nM (active); in [9], 15300 nM (active); in test [10], 8330 nM (active); in [18], 242 nM (active). The Potency in test [14] was 1480 nM (active); in [17], 9680 nM (active).

Regarding `Cc1cccc(Nc2nc(N[C@@H]3CCCC[C@H]3N)ncc2C(N)=O)c1`, in [19], the Potency was 4850 nM (active). The Potency entry in [2] and in test [3] was “inactive” throughout.

Take `Cc1nc(N)sc1-c1ccnc(Nc2ccc(N3CCOCC3)cc2)n1`: the Potency in [19] was 7690 nM (active); in test [2] it was 13700 nM (active). Further, in test [3], the Potency entry is “inactive”.

Turning to `CN(C)Cc1ccc(-c2nc3cccc4c3n2CCNC4=O)cc1`, the Potency was 21700 nM (active) in test [19] and 6850 nM (active) in test [2]. For the same molecule, the Potency result in test [3] is “inactive”.

In the case of `COc1nn(CSP(=S)(OC)OC)c(=O)s1`, the Potency result in [19], in test [2] and in test [4] was “inactive” each time.
